{"source": "PubChem BioAssay (EPA / NIEHS)", "note": "Calls of active or inactive are those of the source. Rule for the calls: active = hit-call score of the fitted dose curve at least 0.9, where 1 is the maximum; inactive = score below 0.9.", "data": [{"read-out": "Ezrin (EZR), EZR (gene 7430)", "assay": "LTEA_HepaRG_EZR: Life Technologies and Expression Analysis (LTEA) Assay for Ezrin (EZR) using HepaRG (AID 2283491)", "conditions": "mRNA level, 48 h; actives raise or lower the signal", "protocol": "It is a marker of Cellular remodeling.Data from the assay component LTEA_HepaRG_EZR was analyzed into 1 endpoint. This assay endpoint, LTEA_HepaRG_EZR, was analyzed with bidirectional fitting relative to DMSO as the negative control and baseline of activity. Using a type of inducible reporter, measures of mRNA induction for gain or loss-of-signal activity can be used to understand regulation of transcription factor activity. To generalize the intended target to other relatable targets, this assay endpoint is annotated to the membrane protein intended target family, where the subfamily is Cellular remodeling.\nA total of 1060 chemcials from the ToxCast library were tested in eight-point concentration-response experiments. Cell culture and cytotoxicity assays were conducted at Thermo Fisher Scientific's Custom Services facility (Madison, WI). A single lot of human HepaRG cells (Thermo Fisher Scientific, Frederick, MD) was used for the cell culture experiments. 96-well format collagen type I coated plates of human HepaRG cells were prepared using established methods. Briefly, cryopreserved HepaRG cells were thawed, plated at a density of approximately 100,000 cells/well in HepaRG Thaw, Plate, and General Purpose media (HPRG770, Thermo Fisher Scientific), and incubated for 48 hours. 0.5% DMSO was selected as vehicle control to balance the requisite need of DMSO in HepaRG cultures to maintain differentiation (for example, baseline metabolism, proportions of hepatocytes vs. cholangiocytes), while enabling further hepatic receptor pathway activation (for example, PXR and CAR) in response to chemical exposure. 48 hours after plating, the culture medium was replaced with HepaRG Serum-Free Incudtion Media. Cells were exposed to each test chemical in duplicate and maintained in CO2 incubators for another 48 hours. Chemical plates were thawed to room temperature and 200x concentrations of treatment groups were prepared. 8-point conentration-reponse curves were made with the highest exposure at 100 uM, followed by half-log dilutions, all in 0.5% DMSO. Each test plate contained variouse controls, induction positive controls (1mM phenobarbital), cytotoxicity positive controls ([…] aflatoxin B1), vehicle controls (0.5% DMSO), and total lysis controls (0.5% DMSO). Cell morphology images were taken using an Essen IncuCyte FLR automated microscope, with six 96-well plates imaged in about 24 minutes. Images were captured and exported and JPEG files. Spent culture media was transfered to black-well plates for the LDH assay, and remaining media was sorted at -80 C for later use. Cells were treated with RLT buffer and frozen until shipped for gene expression analysis. Total RNA was isolated from the cell suspension in 75 uL of Buffer RLT (Qiagen, Germantown, MD 20874) by Quintiles/Expression Analysis (Durham, NC) using a custom isolation procedure. Total RNA from each plate well was transferred to a preamplification plate. Fluidigm's 96.96 Dynamic ArrayTM (Fluidigm, Amsterdam, the Netherlands) technology was used for gene expression analyses by quantitative reverse transcription polymerase chain reaction (qRT-PCR, performed by Quintiles/Expression Analysis, Durham, NC)89. Standard TaqManTM Assays (Applied Biosystems/ThermoFisher Scientific, Foster City, CA) were used to assess the expression of 93 genes selected based on their selectivity and sensitivity to important hepatic receptors known to be modulated by environmental chemicals; importance in human hepatocyte functionality; and hepatotoxicity. Three \"housekeeping\" endogenous control genes were also included and used for normalization: actin beta (ACTB), Glyceraldehyde 3 phosphate dehydrogenase (GAPDH) and RNA Polymerase II Subunit A (POLR2A). qRT-PCR was conducted according to the manufacturer's protocol.", "values": [{"smiles": "O=C(O)C(F)(F)C(F)(F)C(F)(F)C(F)(F)C(F)(F)C(F)(F)C(F)(F)C(F)(F)F", "AC50": "77 µM (active)"}, {"smiles": "CO/C=C(/C(=O)OC)c1ccccc1COc1cccc(C(F)(F)F)n1", "AC50": "5.1 µM (active)"}, {"smiles": "C[C@]12CCC(=O)C=C1CC[C@@H]1[C@@H]2CC[C@@]2(C)[C@H]1CC[C@]2(C)O", "outcome": "inactive"}, {"smiles": "Nn1cnnc1", "outcome": "inactive"}, {"smiles": "Cc1ccccc1CO[C@@H]1C[C@@]2(C(C)C)CC[C@]1(C)O2", "outcome": "inactive"}, {"smiles": "CC(c1ccc(O)cc1)(c1ccc(O)cc1)c1ccc(O)cc1", "AC50": "38.7 µM (active)"}, {"smiles": "CC(C)C(=O)OCC(C)(C)C(OC(=O)C(C)C)C(C)C", "note": "(stereo not given)", "outcome": "inactive"}, {"smiles": "Oc1ccc(C(c2ccc(O)cc2)(C(F)(F)F)C(F)(F)F)cc1", "outcome": "inactive"}, {"smiles": "CCNc1nc(NC(C)C)nc(SC)n1", "outcome": "inactive"}, {"smiles": "COS(=O)(=O)OC", "outcome": "inactive"}, {"smiles": "N#Cc1ccc(N(CC(N)=O)CC(F)(F)F)cc1C(F)(F)F", "outcome": "inactive"}, {"smiles": "Cc1ccccc1O", "outcome": "inactive"}, {"smiles": "Clc1ccc(C(c2ccccc2Cl)C(Cl)(Cl)Cl)cc1", "note": "(stereo not given)", "outcome": "inactive"}, {"smiles": "CCOCCOC(C)=O", "outcome": "inactive"}, {"smiles": "Oc1ccc(Cl)cc1Cl", "outcome": "inactive"}, {"smiles": "CCCCCCCCCC[N+](C)(C)CCCCCCCCCC", "AC50": "80.9 µM (active)"}, {"smiles": "CCC(C)(c1ccc(O)cc1)c1ccc(O)cc1", "outcome": "inactive"}, {"smiles": "O=NN(c1ccccc1)c1ccccc1", "outcome": "inactive"}, {"smiles": "ClC1=C(Cl)[C@]2(Cl)[C@@H]3[C@@H](Cl)[C@H]4O[C@H]4[C@@H]3C1(Cl)C2(Cl)Cl", "outcome": "inactive"}, {"smiles": "c1ccc(-c2ccccc2)cc1", "outcome": "inactive"}, {"smiles": "Clc1ccc(C(Cl)(Cl)Cl)cc1", "outcome": "inactive"}, {"smiles": "NS(=O)(=O)C(F)(F)C(F)(F)C(F)(F)C(F)(F)C(F)(F)C(F)(F)C(F)(F)C(F)(F)F", "AC50": "11.4 µM (active)"}, {"smiles": "C[C@]12CCC(=O)C=C1CC[C@@H]1[C@@H]2CC[C@]2(C)C(=O)CC[C@@H]12", "outcome": "inactive"}, {"smiles": "O=C(NC(=O)c1c(F)cccc1F)Nc1cc(Cl)c(OC(F)(F)C(F)F)c(Cl)c1", "outcome": "inactive"}, {"smiles": "Oc1c(Cl)c(Cl)c(Cl)c(Cl)c1Cl", "AC50": "1.58 µM (active)"}, {"smiles": "CN(C)c1nc(=O)n(C2CCCCC2)c(=O)n1C", "outcome": "inactive"}, {"smiles": "CCOC(=O)C(O)(c1ccc(Cl)cc1)c1ccc(Cl)cc1", "outcome": "inactive"}, {"smiles": "CCC(C)c1cc([N+](=O)[O-])cc([N+](=O)[O-])c1O", "note": "(stereo not given)", "AC50": "3.74 µM (active)"}, {"smiles": "Cc1ccccc1[N+](=O)[O-]", "outcome": "inactive"}, {"smiles": "Cc1ccc(O)c(C)c1", "outcome": "inactive"}, {"smiles": "O=S(=O)(O)C(F)(F)C(F)(F)C(F)(F)C(F)(F)C(F)(F)C(F)(F)F", "outcome": "inactive"}, {"smiles": "ClC1=C(Cl)[C@]2(Cl)[C@@H]3[C@@H]4C[C@@H]([C@H]5O[C@@H]45)[C@@H]3[C@@]1(Cl)C2(Cl)Cl", "outcome": "inactive"}, {"smiles": "Cc1cccc(C)c1N", "AC50": "0.364 µM (active)"}, {"smiles": "Cc1cc(-c2ccc(N)c(C)c2)ccc1N", "outcome": "inactive"}, {"smiles": "ClC(Cl)=C(c1ccc(Cl)cc1)c1ccc(Cl)cc1", "outcome": "inactive"}, {"smiles": "Nc1ccc(-c2ccc(N)cc2)cc1", "outcome": "inactive"}, {"smiles": "CCCCCCCCOC(=O)c1ccccc1C(=O)OCCCCCCCC", "outcome": "inactive"}, {"smiles": "C=CC(=O)NCNC(=O)C=C", "outcome": "inactive"}, {"smiles": "Cc1cc(O)ccc1Cl", "outcome": "inactive"}, {"smiles": "CC#Cc1cc(C)nc(Nc2ccccc2)n1", "outcome": "inactive"}]}]}
